# Where a name gives a salt, the structure may show the parent alone. Values without a mark were called inactive.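 How the source made its calls: active = normalised median growth AUC below 0.1 of DMSO control; inactive = AUC 0.1 or higher.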
# How the values were obtained:
# Assay in all cases: growth AUC normalised to DMSO control (median) (fraction of control); higher = less growth inhibition, active = hit call of the paper
# Conditions in all cases: 20 µM
# [1] = tested on: P. vulgatus RND KO
# Procedure, shortened: (§1)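 Each strain went through two overnight passages under anaerobic conditions before growth in mGAM in 96-well plates, starting at OD578 0.01, with each compound from the approved-drug library at 20 μM and 1% DMSO. Inside an anaerobic incubator, OD578 was recorded every hour for 24 h. Growth curves were cut off at entry into stationary phase, and the area under the curve was calculated by the trapezoidal rule and normalised to vehicle wells on the same plate. Reported values are medians of three biological replicates.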
# [2] = tested on: P. vulgatus WT
# Procedure, shortened: as §1
# [3] = tested on: S. enterica typhimurium WT
# Procedure, shortened: as §1
# [4] = tested on: S. enterica typhimurium tolC KO
# Procedure, shortened: as §1
# 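Further: active when median AUC fell below 0.1.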
Structure (SMILES),growth AUC normalised to DMSO control [1],growth AUC normalised to DMSO control [2],growth AUC normalised to DMSO control [3],growth AUC normalised to DMSO control [4]
CC(NN)c1ccccc1 (stereo unspecified) [Mebanazine],0.898,0.871,1,0.99
C[C@@H](CN1CC(=O)NC(=O)C1)N1CC(=O)NC(=O)C1 [Dexrazoxane hydrochloride],1.01,0.988,1.01,0.989
OC[C@H]1O[C@@H](c2ccc(Cl)c(Cc3ccc(O[C@H]4CCOC4)cc3)c2)[C@H](O)[C@@H](O)[C@@H]1O [Empagliflozin],1.02,1.04,1.01,0.992
CC(C)=CCOc1ccc(/C=C/C(=O)c2ccc(OCC=C(C)C)cc2OCC(=O)O)cc1 [Sofalcone],0.914,0.993,1,0.902
CCOC(=O)CC(=O)N1CCSC1COc1ccccc1OC (stereo unspecified) [Moguisteine],0.965,0.965,1.01,0.986
CC(=O)Oc1ccccc1C(=O)Nc1ncc([N+](=O)[O-])s1 [Nitazoxanide],0.0128 (active),0.0145 (active),0.922,0.414
Cc1onc(-c2ccccc2)c1-c1ccc(S(N)(=O)=O)cc1 [Valdecoxib],0.981,0.993,1,0.983
Cc1ccsc1C(=CCCN1CCC[C@@H](C(=O)O)C1)c1sccc1C [Tiagabine hydrochloride],0.999,0.984,1,1
CCOC(=O)[C@H](CCc1ccccc1)N[C@@H](C)C(=O)N1C(=O)N(C)C[C@H]1C(=O)O [Imidapril hydrochloride],1.01,1,1.02,1
Cc1c(O)c(=O)ccn1C [Deferiprone],0.978,0.993,1,1
CC(C(=O)O)c1ccc(CC2CCCC2=O)cc1 (stereo unspecified) [Loxoprofen],1.01,1.01,1.01,1.01
COc1cc(/C=C/C(=O)N2CCN(CC(=O)N3CCCC3)CC2)cc(OC)c1OC [Cinepazide maleate],1.04,1.08,1.01,1.01
N#Cc1ccc(Oc2ccc3c(c2)COB3O)cc1 [Crisaborole],1,1.02,1.01,1.02
Cc1cc(O)c(C(=O)N[C@@H](C(=O)N[C@@H]2C(=O)N3C(C(=O)O)=C(CSc4nnnn4C)CS[C@H]23)c2ccc(O)cc2)cn1 [Cefpiramide],0.0197 (active),0.0147 (active),0.121,0.0047 (active)
C#CCN[C@@H]1CCc2ccccc21 [Rasagiline],0.989,0.96,1,0.982
COc1cc2/c(=N/c3ccc(Br)cc3F)nc[nH]c2cc1OCC1CCN(C)CC1 [Vandetanib],1.1,1.08,1.02,1.01
CC(=O)NS(=O)(=O)c1ccc(NC(=O)c2ccccc2C(=O)O)cc1 [Phthalylsulfacetamide],0.999,0.997,1,1
CCCCOC(=O)c1ccccc1Nc1cccc(C(F)(F)F)c1 [Ufenamate],1.02,0.978,0.998,0.992
CCCC(=O)OCOC(=O)C1=C(C)NC(C)=C(C(=O)OC)C1c1cccc(Cl)c1Cl (stereo unspecified) [Clevidipine],0.986,0.992,0.98,1
CCOc1ccc2nc3cc(N)ccc3c(N)c2c1 [Ethacridine lactate],0.999,0.961,0.991,0.977
C/C(O)=C(\C#N)C(=O)Nc1ccc(C(F)(F)F)cc1 [Teriflunomide],0.969,0.982,1,0.88
CCN(CC)C(=O)c1cccnc1 [Nikethamide],0.992,1,1,1.01

Structure (SMILES),growth AUC normalised to DMSO control [1],growth AUC normalised to DMSO control [2],growth AUC normalised to DMSO control [3],growth AUC normalised to DMSO control [4]
C=CCOc1ccc(CC(=O)O)cc1Cl [Alclofenac],1.06,1.12,1,0.959
Oc1ccc(C2CNCCc3c2cc(O)c(O)c3Cl)cc1 (stereo unspecified) [Fenoldopam],0.995,0.992,0.985,0.978
CN1CCC(=C2c3ccccc3CCc3cccnc32)CC1 [Azatadine maleate],0.998,0.987,1,0.993
C=C(NC(=O)C(=C)NC(=O)c1csc(C2=N[C@@H]3c4csc(n4)[C@H]4NC(=O)c5csc(n5)[C@H]([C@](C)(O)[C@@H](C)O)NC(=O)[C@H]5CSC(=N5)/C(=C/C)NC(=O)[C@H]([C@@H](C)O)NC(=O)c5csc(n5)[C@]3(CC2)NC(=O)[C@H](C)NC(=O)C(=C)NC(=O)[C@H](C)NC(=O)[C@H]([C@@H](C)CC)N[C@@H]2C=Cc3c([C@H](C)O)cc(nc3[C@H]2O)C(=O)O[C@@H]4C)n1)C(N)=O [Thiostrepton],0.0151 (active),0.0162 (active),1,1
Nc1cccc2c1C(=O)N(C1CCC(=O)NC1=O)C2=O (stereo unspecified) [Pomalidomide],1.06,1.09,1.02,0.983
CO[C@@]12[C@H](COC(N)=O)C3=C(C(=O)C(C)=C(N)C3=O)N1C[C@@H]1N[C@@H]12 [Mitomycin C],0.0125 (active),0.013 (active),0.196,0.00599 (active)
Cc1cccc(C)c1OCC(=O)N[C@@H](Cc1ccccc1)[C@@H](O)C[C@H](Cc1ccccc1)NC(=O)[C@H](C(C)C)N1CCCNC1=O [Lopinavir],1.06,1.07,1.01,1.01
CC(C)Nc1cccnc1N1CCN(C(=O)c2cc3cc(NS(C)(=O)=O)ccc3[nH]2)CC1 [Delavirdine],1.02,1.07,1.02,0.98
Oc1c(Cl)cc(Cl)cc1Sc1cc(Cl)cc(Cl)c1O [Bithionol],0.0149 (active),0.0115 (active),0.991,0.0167 (active)
COC(=O)C1=C(C)NC(C)=C(C(=O)O[C@H]2CCN(Cc3ccccc3)C2)[C@H]1c1cccc([N+](=O)[O-])c1 [Barnidipine Hydrochloride],1.1,1.11,0.998,0.961
CCCCCCOc1ccccc1C(N)=O [Exalamide],1.01,1.04,1,0.917
Oc1cc(O)c2c(c1)O[C@H](c1ccc(O)c(O)c1)[C@@H](O)C2 [Cianidanol],1,1.01,1.01,0.994
CC(=O)Nc1ccc(CC(=O)O)cc1 [Actarit],0.953,1.01,1,0.991
CC1(C)S[C@@H]2[C@H](NC(=O)[C@H](N)c3ccccc3)C(=O)N2[C@H]1C(=O)OC1OC(=O)c2ccccc21 (stereo partly specified) [Talampicillin hydrochloride],0.00561 (active),0.00787 (active),0.00491 (active),0.00469 (active)
COc1cc(C(=O)N2CCOCC2)cc(OC)c1OC [Trimetozine],1.01,1.01,0.996,0.991
Cc1ccccc1C(=O)Nc1ccc(C(=O)N2CCCC(O)c3cc(Cl)ccc32)c(C)c1 (stereo unspecified) [Tolvaptan],0.919,0.928,0.993,0.94
COc1ncnc(NS(=O)(=O)c2ccc(N)cc2)c1OC [Sulfadoxine],0.981,0.982,0.99,0.993
O=C(O)c1cc(=O)c2ccccc2o1 [Chromocarb],0.981,1,0.998,1
Oc1c(Br)cc(Br)c2cccnc12 [Broxyquinoline],0.294,0.0591 (active),0.986,0.561
CC=CC1=C(C(=O)O)N2C(=O)[C@@H](NC(=O)[C@H](N)c3ccc(O)cc3)[C@H]2SC1 [Cefprozil],1.45,1.42,1.01,0.983
CCCCCOC(=O)Nc1nc(=O)n([C@@H]2O[C@H](C)[C@@H](O)[C@H]2O)cc1F [Capecitabine],0.987,0.998,0.982,0.994
NS(=O)(=O)c1cc(C(=O)NN2C[C@@H]3[C@H]4CC[C@H](C4)[C@@H]3C2)ccc1Cl [Tripamide],1.02,1.07,0.999,0.975
